Compounds with a hit are over-represented: about 2.3% of the library has one in this group of screens.
aSyn 5UTR inh – MLPCN primary screen, SNCA 5' untranslated region; inhibition, % (tested at 7.5 µM); alpha-synuclein 5'UTR reporter, inhibitor activity; 300,000 compounds, 0.82% hits; AID 1813; in the data active = inhibition above about 60%; inconclusive = no clear call, values can overlap the other calls;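 note: H4 neuroglioblastoma cells stably carrying SNCA 5'UTR luciferase fusion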
H9c2 TAG inh – reduces triacylglycerol accumulation in H9c2 cells | inhibition, % at 12.5 µM | 230,000 compounds, 0.66% hits | Nile Red lipid (TAG) fluorescence; cells loaded with 200 µM oleic acid | AID 651582;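 active = pattern-corrected inhibition of lipid staining of at least 50% with the nuclear-stain viability signal not falling by more than 50%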
Gli-Sufu antag – Gli-Sufu pathway antagonism; Sufu-KO-LIGHT fibroblasts, Gli luciferase reporter luminescence; inhibition, % at 5 µM; 340,000 compounds, 0.74% hits; AID 588413;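 active = inhibition above about 55%, limit read from the data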
697 NFkB inh – inhibitors of the PMA/ionomycin-induced NF-kB reporter in 697 B cells; 330,000 compounds, 0.33% hits; inhibition, % at 4 µM; 697 B-cell NF-kB luciferase reporter, 16 h; in the data active = inhibition above about 35%
Shn3 inh set2 – inhibitors of Schnurri-3 3'UTR reporter in osteoblasts | Clone20 osteoblast Shn3 3'UTR firefly luciferase, 24 h | inhibition, % at 12.5 µM | 360,000 compounds, 0.52% hits | AID 588674;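 active = mean inhibition of at least 75% with every replicate also reaching 75%; inconclusive = mean inhibition at least 75% but some replicate below; inactive = mean inhibition below 75%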
Jurkat NFkB inh – lowers PMA/ionomycin-induced NF-kB signal in Jurkat cells; PMA/ionomycin-induced NF-kB luciferase reporter, luminescence; inhibition, % at 4 µM; 330,000 compounds, 0.53% hits; in the data active = inhibition above about 50%
Gli-Sufu confirm – Gli-SUFU antagonism confirmation, single concentration; Sufu-KO-LIGHT cells, Gli luciferase reporter, luminescence; shares compounds with Gli-Sufu antag; 2,500 compounds, 40% hits; inhibition, % at 5 µM;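 active = mean inhibition at 5 µM reaching about 45%, limit read from the data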
SufuKO cytotox – cytotoxicity counter-screen for Gli-SUFU antagonists | AID 651994 | shares compounds with Gli-Sufu antag | 2,500 compounds, 32% hits | Sufu-KO-LIGHT cells cytotoxicity, ATP luminescence | cytotoxicity, % at 5 µM;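 active = mean cytotoxicity at 5 µM above about 25%, limit read from the data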;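 note: cells exposed to compound overnight for roughly 16 to 18 hours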
Wnt3a cs – inhibits Wnt3a reporter, counter-screen for Gli-SUFU antagonists | shares compounds with Gli-Sufu antag | Wnt-LIGHT cells, Wnt3a-driven luciferase reporter, luminescence | inhibition, % at 6.25 µM | 2,500 compounds, 20% hits;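 active = mean inhibition above about 25%, limit read from the data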
Hits are given with their value; – = inactive; ? = inconclusive; · = no result given.

SMILES	aSyn 5UTR inh	H9c2 TAG inh	Gli-Sufu antag	697 NFkB inh	Shn3 inh set2	Jurkat NFkB inh	Gli-Sufu confirm	SufuKO cytotox	Wnt3a cs
Cc1ccc2cc(/C=N/NC(=O)[C@H]3C[C@@H]3c3ccccc3)c(Cl)nc2c1	–	·	–	–	–	–	·	·	·
O=C(NC(=S)Nc1ccccc1O)c1cccnc1	–	·	82	–	–	–	–	–	–
O=C(Cc1ncc(C(F)(F)F)cc1Cl)NCCc1ccccn1	–	–	55.1	–	–	–	–	–	–
CCOC(=O)C1(CCOc2ccccc2)CCN(Cc2ccc(OC)c(O)c2)CC1	–	·	–	–	–	–	·	·	·
COC(=O)CCC(=O)COc1ccc(OC)cc1C#N	–	–	–	–	–	–	·	·	·
O=C(CN(C(=O)CCC(=O)Nc1nccs1)c1cccc(C(F)(F)F)c1)NCC1CCCO1 (stereo not drawn)	–	·	56	–	–	–	–	26	–
COc1ccc(N2CCn3c2nc2c3c(=O)n(CCCc3ccccc3)c(=O)n2C)c(OC)c1	–	·	–	–	–	–	55	35	–
Cc1cn2c(-c3cccnc3)nnc2s1	–	·	–	–	–	–	·	·	·
COc1ccc(C(=O)O/N=C(\N)c2ccc(OC)c(OC)c2)cc1	–	·	–	–	–	–	·	·	·
Cc1cccc(NC(=O)Cn2cc(C(=O)C3CC3)c3ccccc32)c1C	–	·	79.9	–	86.7	–	83.4	33.3	–
CCOC(=O)N1CCC(=NNc2nc(C)cc(=O)[nH]2)CC1	–	–	–	–	–	–	·	·	·
C/C(=N\N=C1\NC(=O)C(Cc2ccccc2)S1)c1ccccc1 (stereo not drawn)	–	–	–	–	–	–	·	·	·
CC1CCC(NC(=O)c2cccc(S(=O)(=O)N3CCN(c4ccccc4)CC3)c2)CC1 (stereo not drawn)	–	–	–	–	–	–	46.9	–	–
COc1cc2c(c(OC)c1OC)-c1ccc(SC)c(=O)cc1C(NC(=O)c1ccccc1)CC2 (stereo not drawn)	·	–	63	·	–	·	66	51	46
O=C(CCN1C(=O)/C(=C/c2ccc3c(c2)OCO3)SC1=S)NNC(=O)c1cccnc1	–	–	–	–	–	–	·	·	·
Cc1ccc(C(=O)OCC(=O)c2c(N)n(C)c(=O)n(C)c2=O)cc1S(=O)(=O)N1CCCCC1	–	·	–	–	–	–	·	·	·
CCn1cc(CN2CCC(n3nccc3NC(=O)CCOc3ccccc3)CC2)cn1	–	–	–	–	–	–	·	·	·
Cc1ccc(C2=C(CC(=O)O)C(=O)CC2)cc1	–	·	55.5	–	–	–	–	–	–
O=C(c1cc(-c2ccco2)nc2ccccc12)N1CCN(c2ccc(F)cc2)CC1	–	·	63.8	–	–	–	–	33.7	–
N=c1n(Cc2ccccc2)c2ccccc2n1CC(O)c1ccco1 (stereo not drawn)	–	–	–	–	–	–	·	·	·
O=C(OC(c1ccccc1)c1nccc2ccccc12)c1ccccc1 (stereo not drawn)	·	–	64.6	·	–	·	78.7	28.1	91.6
O=C(c1cccnc1)N1CCC(Oc2ccc(C(=O)N3CCCC(O)C3)cc2)CC1 (stereo not drawn)	–	–	–	–	–	–	·	·	·
CCOc1cc(NC(=O)c2ccco2)c(OCC)cc1NC(=O)c1cc(OC)c(OC)c(OC)c1	–	–	–	–	–	–	·	·	·
Cc1csc(=O)n1CC(=O)OC(C)C(=O)Nc1ccc(F)c(F)c1F (stereo not drawn)	–	–	–	–	–	–	·	·	·
O=C(CSc1nnc(CNC(=O)c2c(F)cccc2Cl)o1)NCc1ccc(F)cc1	–	·	–	–	–	–	·	·	·
SMILES	aSyn 5UTR inh	H9c2 TAG inh	Gli-Sufu antag	697 NFkB inh	Shn3 inh set2	Jurkat NFkB inh	Gli-Sufu confirm	SufuKO cytotox	Wnt3a cs
COc1ccc(N2CCc3c(C)nc4c(OC)cc(OC)cc4c32)c(OC)c1	–	–	–	–	–	–	·	·	·
COc1ccc(-c2cn3c(C)c(C(=O)N4CCCc5ccccc54)sc3n2)cc1	–	–	–	–	–	–	·	·	·
CC(=C/c1ccccc1)/C=N/Nc1nc(N2CCCCC2)nc(N2CCCCC2)n1	–	·	–	–	–	–	·	·	·
CCC(CC)CN1C(N(C)C)=NC[C@@H]1CC(C)C	·	–	56	–	–	–	51	–	–
COCC(C)n1c(C)cc(C(=O)COC(=O)c2cc(=O)[nH]c3ccccc23)c1C (stereo not drawn)	·	–	–	–	–	–	69.0	26.2	80.8
COC(=O)Cc1[nH]n(-c2nc3ccccc3s2)c(=O)c1C(C)=Nc1ccc(Cl)cc1	–	–	85.9	–	–	–	92.5	–	103.9
Cc1cc(/C=C2/SC(=S)N(c3ccc([N+](=O)[O-])cc3)C2=O)c(C)n1-c1cccnc1	–	–	81	–	–	–	82	–	–
CCOc1ccccc1OCC(=O)Nc1nnc(C)s1	–	·	94	–	–	–	–	–	–
COCCNc1nc2c(c(=O)n(C)c(=O)n2C)n1Cc1cccc(C(F)(F)F)c1	–	–	68	–	90	–	71	29	28
CN(Cc1ccc(OC(F)F)cc1)C(=O)c1cccc(S(=O)(=O)N2CCN(Cc3ccccc3)CC2)c1	·	–	58.2	·	89.4	·	58.3	–	–
O=C1N(c2cccc(Cl)c2)C(c2ccccc2)N2CCCN12 (stereo not drawn)	–	·	–	–	–	–	·	·	·
O=C(O)CCCNC(=O)C(c1ccccc1)c1ccccc1	–	·	–	–	–	–	·	·	·
COC(=O)[C@@H](c1ccccc1)N(C)S(=O)(=O)c1cccc(S(=O)(=O)N(C)[C@@H](C(=O)OC)c2ccccc2)c1	–	–	57.4	–	–	–	–	32.5	–
CCOc1c(CNCCN2CCOCC2)cccc1OC	–	·	–	–	–	–	–	–	–
O=S(=O)(c1cc(Br)ccc1Br)N1CCCCCC1	–	·	56	–	–	–	–	–	–
COc1ccccc1-c1cc2nc(C)c(CCC(=O)NCc3ccc(F)cc3)c(C)n2n1	–	–	–	–	–	–	·	·	·
CC(C)(C)NC(=O)CN(C(=O)CCC(=O)Nc1nccs1)c1cccc(C(F)(F)F)c1	–	·	–	–	–	–	–	–	–
CC[C@]12c3[nH]c4ccc(Cl)cc4c3CCN1C(=O)[C@@H](CC(=O)NCc1cccc(C(F)(F)F)c1)C[C@@H]2C(=O)N1CCN(C(=O)C2CC2)CC1	·	–	–	–	–	·	·	·	·
CCc1ccccc1NC(=O)c1cnn(-c2ccccc2)c1C	–	·	–	–	–	–	·	·	·
CCOC(=O)C1CCCN(CC(O)COC(c2ccccc2)c2ccccc2)C1 (stereo not drawn)	–	·	69.8	–	–	–	–	–	–
O=C(Nc1cccnc1)C1CCN(S(=O)(=O)c2ccc(Cl)cc2)CC1	–	–	–	–	–	–	·	·	·
O=C(NCc1ccc(F)cc1)C(=O)NCC1OCCCN1S(=O)(=O)c1cccs1 (stereo not drawn)	–	–	99	–	–	–	–	–	–
